Measured values: PubChem BioAssay (NCATS)
Inconclusive results are not listed. Activity calls are given as the source filed them. Unless noted, calls follow the shape of the dose curve; as a rule, active = well fitted curve in the direction sought with a large enough effect; inconclusive = small, poorly fitted or top-dose-only effect, or another doubt; inactive = no such curve, though single readings can be large; an effect the other way counts as inactive or inconclusive.

Tests used:
[1] = system: Zika virus NS2B-NS3 protease; assay: Primary screen GU AMC qHTS for Zika virus inhibitors (AID 1347154);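 also: 0% = no-inhibitor control and -100% = no-enzyme control; nearly all actives have a fitted effect of over 70% in size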
Outline: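 Unlinked Zika NS2B hydrophilic domain–NS3 protease complex at 25 nM in 10 mM Tris-HCl pH 8.0, 0.01% Tween 20, with an AMC peptide substrate. Fluorescence change (340/450 nm) over 15 min at room temperature, normalized to controls, fitted to 4-parameter Hill.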

[2] = Primary qHTS for small molecule stabilizers of the endoplasmic reticulum resident proteome: Secreted ER Calcium Modulated Protein (SERCaMP) assay (AID 1508630); also: % is scaled to controls: 0 for no effect and ±100 for the full control effect
Outline: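 GLuc-SERCaMP-expressing SH-SY5Y cells, pretreated 16 h with compound, are challenged with thapsigargin to empty ER calcium stores; after 4 h, coelenterazine is added directly to the medium and luminescence is imaged.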

[3] = target: Cytochrome P450 1A2 (Homo sapiens) (UniProt P05177); assay: p450-cyp1a2 (AID 410; calls by dose curve; also: potency is read from the fitted curve at half-maximal effect;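 as to activity change, negative = inhibition: -100% = full effect of reference inhibitor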)
Cytochrome P450 1A2 (Homo sapiens), sequence (P05177 whole entry, looked up): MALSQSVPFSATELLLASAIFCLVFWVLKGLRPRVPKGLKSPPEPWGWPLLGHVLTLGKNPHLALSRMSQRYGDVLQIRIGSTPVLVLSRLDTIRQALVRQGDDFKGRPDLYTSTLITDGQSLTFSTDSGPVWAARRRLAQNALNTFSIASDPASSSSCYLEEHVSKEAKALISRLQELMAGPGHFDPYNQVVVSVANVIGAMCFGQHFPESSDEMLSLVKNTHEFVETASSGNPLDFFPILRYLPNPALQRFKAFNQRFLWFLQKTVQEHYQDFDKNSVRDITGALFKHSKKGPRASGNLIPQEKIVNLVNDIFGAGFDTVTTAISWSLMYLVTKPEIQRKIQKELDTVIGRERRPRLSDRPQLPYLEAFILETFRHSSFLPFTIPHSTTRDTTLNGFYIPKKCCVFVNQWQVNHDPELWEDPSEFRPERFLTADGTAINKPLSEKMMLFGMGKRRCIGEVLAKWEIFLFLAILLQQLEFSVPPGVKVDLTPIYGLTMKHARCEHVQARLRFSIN
Outline: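 Luminescent readout of luciferin formed from Luciferin-ME by human CYP1A2; data normalized against complete inhibition by 57 uM furafylline. Enzyme 20nM, substrate 100uM at Km, 100mM KPO4 buffer, 60 min reaction at room temperature.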

[4] = target: Glucocorticoid receptor (Homo sapiens) (UniProt P04150); assay: GR-GFP Redistribution (AID 450;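 active = compounds whose dose series gives a full or clear partial fitted curve of increased nuclear translocation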; also: potency is read from the fitted curve at half-maximal effect); conditions: U2OS GR-GFP nuclear translocation, laser cytometry, 2 h
Glucocorticoid receptor (Homo sapiens), sequence (P04150 whole entry, looked up, the tested form may be a part): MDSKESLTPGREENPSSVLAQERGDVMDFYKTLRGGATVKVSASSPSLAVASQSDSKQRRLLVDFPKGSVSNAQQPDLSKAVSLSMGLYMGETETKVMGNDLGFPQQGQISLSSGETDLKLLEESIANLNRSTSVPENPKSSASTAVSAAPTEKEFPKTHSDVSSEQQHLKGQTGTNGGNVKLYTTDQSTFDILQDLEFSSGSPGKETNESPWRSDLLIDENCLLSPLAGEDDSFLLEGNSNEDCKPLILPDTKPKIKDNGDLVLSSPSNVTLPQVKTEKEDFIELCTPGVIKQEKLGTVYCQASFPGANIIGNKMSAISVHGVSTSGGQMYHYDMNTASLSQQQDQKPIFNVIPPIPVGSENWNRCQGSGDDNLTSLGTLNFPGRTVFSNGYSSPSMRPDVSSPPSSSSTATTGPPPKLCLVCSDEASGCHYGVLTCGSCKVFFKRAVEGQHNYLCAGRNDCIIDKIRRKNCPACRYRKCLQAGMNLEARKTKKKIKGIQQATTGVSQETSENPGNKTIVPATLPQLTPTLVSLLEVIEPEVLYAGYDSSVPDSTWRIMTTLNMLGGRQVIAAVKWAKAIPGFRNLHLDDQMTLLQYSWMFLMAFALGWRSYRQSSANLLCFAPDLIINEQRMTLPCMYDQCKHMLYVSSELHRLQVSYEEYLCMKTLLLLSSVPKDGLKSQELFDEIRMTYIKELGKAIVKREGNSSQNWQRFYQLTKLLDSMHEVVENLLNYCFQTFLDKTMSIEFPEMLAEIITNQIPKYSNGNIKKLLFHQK

[5] = target: Glucocorticoid receptor (Homo sapiens) (UniProt P04150); assay: GR-EFC Redistribution (AID 451; calls by dose curve; also: potency is read from the fitted curve at half-maximal effect); conditions: CHO-K1 GR-EFC translocation, beta-gal luminescence, 2 h
Outline: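 CHO-K1 cells expressing nuclear EA and GR-ED fragments of b-gal; compounds titrated up to 46 uM final, 2 h at 37 C. GR nuclear translocation read as complemented b-gal luminescence after 1 h RT detection.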

[6] = target: Mitogen-activated protein kinase 10 (Mus musculus) (UniProt Q61831); assay: JNK3 AlphaScreen Assay (AID 530; active = well fitted curve in either direction with a large enough effect, not every such curve was filed as active;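 also: kinase came from lysate of stimulated human HepG2 cells; signal reports phosphorylation of biotinylated GST-cJun 1-79 at Ser73 with 10 µM ATP; % is scaled to controls: 0 for no effect and ±100 for the full control effect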)
Outline: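 Pre-activated (IL-1β/TNFα) JNK3 in HepG2 lysates phosphorylates biotin-GST-cJun(1-79), 10 uM ATP; anti-phospho-cJun(Ser73) AlphaScreen read at room temperature, pH 7.6 Tris buffer. Compounds pre-incubated 15 min as titrations.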

[7] = target: Cytochrome P450 3A4 (Homo sapiens) (UniProt P08684); assay: qHTS Assay for Activators of Cytochrome P450 3A4 (AID 885); also: nearly all actives have a fitted effect of over 65% in size
Cytochrome P450 3A4 (Homo sapiens), sequence (P08684 whole entry, looked up): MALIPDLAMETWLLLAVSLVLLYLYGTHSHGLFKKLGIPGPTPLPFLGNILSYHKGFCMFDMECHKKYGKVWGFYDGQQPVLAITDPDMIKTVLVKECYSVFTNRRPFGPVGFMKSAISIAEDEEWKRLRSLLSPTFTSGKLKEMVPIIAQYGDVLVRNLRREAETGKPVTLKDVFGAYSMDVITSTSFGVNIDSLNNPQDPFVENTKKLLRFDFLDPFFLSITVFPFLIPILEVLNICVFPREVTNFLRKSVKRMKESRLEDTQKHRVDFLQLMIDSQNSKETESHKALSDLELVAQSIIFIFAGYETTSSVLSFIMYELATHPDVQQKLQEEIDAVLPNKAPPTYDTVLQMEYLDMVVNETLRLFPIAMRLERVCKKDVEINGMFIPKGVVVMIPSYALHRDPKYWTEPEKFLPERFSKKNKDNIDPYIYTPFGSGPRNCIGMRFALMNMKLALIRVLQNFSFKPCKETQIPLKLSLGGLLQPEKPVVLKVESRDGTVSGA
Outline: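 20nM CYP3A4 + 25uM Luciferin-PPXE (=KM), 200mM KPO4; cpd 10 min RT; NADPH regen, 60 min RT; stop w/ detection buffer, 20 min; luminescence. Normalized to 57 uM ketoconazole.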

[8] = target: Cytochrome P450 2C19 (Homo sapiens) (UniProt P33261); assay: qHTS Assay for Inhibitors and Substrates of Cytochrome P450 2C19 (AID 899); also: potency is read from the fitted curve at half-maximal effect; nearly all actives have a fitted effect of over 60% in size
Cytochrome P450 2C19 (Homo sapiens), sequence (P33261 whole entry, looked up): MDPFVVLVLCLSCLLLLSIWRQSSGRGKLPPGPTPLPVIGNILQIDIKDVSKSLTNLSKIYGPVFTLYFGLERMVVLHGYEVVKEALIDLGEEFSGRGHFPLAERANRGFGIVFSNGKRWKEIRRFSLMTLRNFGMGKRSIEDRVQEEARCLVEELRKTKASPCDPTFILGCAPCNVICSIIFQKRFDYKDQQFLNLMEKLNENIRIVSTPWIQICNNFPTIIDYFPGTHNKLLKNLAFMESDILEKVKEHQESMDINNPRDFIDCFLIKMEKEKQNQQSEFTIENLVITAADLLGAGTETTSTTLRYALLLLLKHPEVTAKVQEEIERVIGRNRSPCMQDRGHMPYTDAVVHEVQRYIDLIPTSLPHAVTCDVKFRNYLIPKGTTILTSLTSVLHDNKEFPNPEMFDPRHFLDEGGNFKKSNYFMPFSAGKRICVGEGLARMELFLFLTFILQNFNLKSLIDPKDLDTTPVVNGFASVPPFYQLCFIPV
Outline: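 Signal comes from luciferase acting on luciferin released by CYP2C19-mediated hydroxylation of Luciferin-H EGE, 10uM (KM). Assay mix: 5nM enzyme, 50mM KPO4; 60 min at 37C with NADPH regeneration. Data normalized against 57uM ketoconazole.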

[9] = target: DNA dC->dU-editing enzyme APOBEC-3G (Homo sapiens) (UniProt Q9HC16); assay: qHTS for inhibitors of Vif-A3G interactions: Validation (AID 588379); also: 0% is about no effect
DNA dC->dU-editing enzyme APOBEC-3G (Homo sapiens), sequence (Q9HC16 whole entry, looked up): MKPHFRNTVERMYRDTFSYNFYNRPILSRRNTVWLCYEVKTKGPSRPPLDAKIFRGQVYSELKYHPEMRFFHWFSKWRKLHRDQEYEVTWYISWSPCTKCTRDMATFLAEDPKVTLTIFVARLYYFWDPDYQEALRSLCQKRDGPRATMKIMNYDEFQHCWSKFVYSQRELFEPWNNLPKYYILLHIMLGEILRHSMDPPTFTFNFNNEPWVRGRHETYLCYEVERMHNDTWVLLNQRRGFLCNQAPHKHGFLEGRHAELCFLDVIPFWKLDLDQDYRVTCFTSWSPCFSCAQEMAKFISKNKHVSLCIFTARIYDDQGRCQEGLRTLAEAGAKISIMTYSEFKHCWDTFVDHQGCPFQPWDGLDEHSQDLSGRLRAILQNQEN
Outline: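 HeLa cells stably expressing Vif and A3G-eYFP, 700 cells/well, incubated overnight at 37 deg C, then exposed to compound overnight at 37 deg C. Inhibition of Vif-mediated degradation read as increased yellow fluorescence (Ex 488/Em 500-530) by laser-scanning cytometry.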

[10] = Confirmatory qHTS for small molecule stabilizers of the endoplasmic reticulum resident proteome: Secreted ER Calcium Modulated Protein (SERCaMP) assay (AID 1508628); also: % is scaled to controls: 0 for no effect and ±100 for the full control effect; nearly all actives have a fitted effect of over 40% in size
Outline: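 SH-SY5Y cells stably expressing GLuc-SERCaMP, treated 16 h with compound (primary 1.53, 7.67, 38.3 uM; confirmation 11 concentrations, up to 76.6 uM), then 100 nM thapsigargin for 4 h. Secreted Gaussia luciferase in medium read by coelenterazine luminescence.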

[11] = AP1 Signaling Pathway (AID 357; active = well fitted curve in either direction with a large enough effect, not every such curve was filed as active; also: % is scaled to controls: 0 for no effect and ±100 for the full control effect)
Outline: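 AP-1-bla ME-180 cells with beta-lactamase reporter under AP-1 response element, stimulated with EC50 EGF; compounds titrated, 5 hours at 37 degrees Celsius. CCF4 read at 460/530 nm ratio; positive and negative modulators judged by AC50.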

[12] = NFAT Signaling Pathway (AID 444; active = well fitted curve in either direction with a large enough effect, not every such curve was filed as active;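 also: carbachol stimulus at about its EC50 of 1 µM final; % is scaled to controls: 0 for no effect and ±100 for the full control effect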); conditions: Jurkat NFAT-bla M1, carbachol, beta-lactamase ratio, 5 h; at 38 µM (top of the series)
Outline: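 Jurkat cells with NFAT-driven β-lactamase reporter and co-expressed M1 receptor, stimulated with carbachol (final 1 uM, ~EC50), compound titration, 5 h at 37 °C. CCF4 loaded 1 h at RT; 460/530 nm ratio gave %activity and AC50.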

[13] = Stat Signaling Pathway (AID 446; active = well fitted curve in either direction with a large enough effect, not every such curve was filed as active)
Outline: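 ME-180 SIE-bla cells; overnight plating; cpd + IL-6 40 pM, 5 h, 37 C; LiveBLAzer 2.5 h RT; 460/530 nm emission ratio. Normalized to 300 pM IL-6 and 125 nM JAK inhibitor controls.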

[14] = qHTS Assay for Identification of Small Molecule Agonists for Hypoxia Response Element Signaling Pathway (AID 914; active = well fitted activation curve with a large enough effect in the signal ratio, with a control signal flat, not every such curve was filed as active; the % refers to the signal ratio; also: % of control where 0% means no effect); conditions: ME-180 (cervical carcinoma) HRE-bla reporter, beta-lactamase ratio, CoCl2, 17 h; activation: stronger effect = higher value
Outline: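 qHTS titration; ME-180 HRE-bla cells; EC50 CoCl2 co-treatment, 17 h at 37 degrees Celsius; CCF4 dye, ex 405nm, em 460nm and 530nm; %Activity from ratio; AC50.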

[15] = qHTS Assay for Identification of Small Molecule Agonists for Thrombopoietin (TPO) Signaling Pathway (AID 917); also: % is scaled to controls: 0 for no effect and ±100 for the full control effect
Outline: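 Reporter: GpIIb promoter–luciferase in murine Ba/F3 expressing human TPO receptor. Pre-starved of IL-3 overnight; compounds with 26 pM TPO, 24 hrs, 37 C/5% CO2; luminescence read.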

[16] = target: Muscarinic acetylcholine receptor M1 (Rattus norvegicus) (UniProt P08482); assay: qHTS Assay for Antagonists of Acetylcholine Muscarinic M1 Receptor: Kinetic Measurement of Intracellular Calcium Response (AID 943);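 also: Fluo-4 calcium signal as peak divided by basal fluorescence over 4 min; nearly all actives have a fitted effect of over 75% in size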
Muscarinic acetylcholine receptor M1 (Rattus norvegicus), sequence (P08482 whole entry, looked up): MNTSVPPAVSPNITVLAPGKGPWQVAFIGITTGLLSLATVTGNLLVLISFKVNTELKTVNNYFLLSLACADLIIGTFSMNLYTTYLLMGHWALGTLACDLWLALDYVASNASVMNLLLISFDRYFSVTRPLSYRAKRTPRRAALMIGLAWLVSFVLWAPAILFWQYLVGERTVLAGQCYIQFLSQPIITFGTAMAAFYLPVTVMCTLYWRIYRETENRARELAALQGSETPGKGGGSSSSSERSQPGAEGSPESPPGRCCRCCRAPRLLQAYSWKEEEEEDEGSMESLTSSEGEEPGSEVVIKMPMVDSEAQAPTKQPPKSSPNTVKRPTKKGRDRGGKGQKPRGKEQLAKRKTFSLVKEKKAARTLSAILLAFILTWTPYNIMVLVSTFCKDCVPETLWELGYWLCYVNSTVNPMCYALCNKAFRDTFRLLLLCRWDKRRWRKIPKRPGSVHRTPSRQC
Outline: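 Rat M1-CHO cells, 2000/well, overnight → Fluo-4 no-wash dye with probenecid, 1 h 37C → compound 10 min, room temp → basal read 6 s → carbachol EC80 (100 nM) → 4 min kinetic read; peak/basal.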

[17] = target: Muscarinic acetylcholine receptor M1 (Rattus norvegicus) (UniProt P08482); assay: qHTS Assay for Antagonists of Acetylcholine Muscarinic M1 Receptor: Measurement of IP-One Response (AID 944); also: nearly all actives have a fitted effect of over 75% in size
Outline: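 M1-CHO (rat), 2000 cells/well, overnight recovery; cpd 10 min; carbachol EC80 (200 nM), 30 min, HEPES buffer + 50 mM LiCl pH 7.4; IP-One HTRF, Ex 337, Em 620/665 nm.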

[18] = target: Pyruvate kinase (Leishmania mexicana) (UniProt Q27686); assay: qHTS Validation Assay for Inhibitors of Leishmania Mexicana Pyruvate Kinase (AID 945);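 also: 0% = DMSO only neutral control wells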
Pyruvate kinase (Leishmania mexicana), sequence (Q27686 2-499 E452W): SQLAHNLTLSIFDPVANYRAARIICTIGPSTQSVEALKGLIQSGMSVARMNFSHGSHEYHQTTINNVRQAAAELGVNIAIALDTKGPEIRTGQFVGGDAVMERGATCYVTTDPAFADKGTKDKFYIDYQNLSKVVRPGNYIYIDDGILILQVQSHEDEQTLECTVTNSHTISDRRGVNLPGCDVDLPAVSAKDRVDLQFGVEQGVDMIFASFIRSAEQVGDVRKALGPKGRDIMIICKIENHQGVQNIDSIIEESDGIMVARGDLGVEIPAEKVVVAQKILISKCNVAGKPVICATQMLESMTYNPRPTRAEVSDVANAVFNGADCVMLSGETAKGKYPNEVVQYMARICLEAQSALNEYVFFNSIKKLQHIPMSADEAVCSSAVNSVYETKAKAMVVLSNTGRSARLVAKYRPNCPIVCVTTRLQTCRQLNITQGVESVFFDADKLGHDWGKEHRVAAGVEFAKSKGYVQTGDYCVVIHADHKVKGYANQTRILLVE
Outline: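 Read-out: luminescence from PKLight stop/detection reagent, data normalized to DMSO. Reaction: 0.2 nM E451W LmPYK, 0.5 mM PEP, 0.1 mM ADP, pH 7.2, 1 h room temperature.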

[19] = target: Pyruvate kinase PKM (Homo sapiens) (UniProt P14618); assay: qHTS Assay for Activators of Human Muscle Pyruvate Kinase (AID 954; active = well fitted curve in the direction sought with a large enough effect, not every such curve was filed as active;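 also: 0% = uninhibited enzyme and -100% = no enzyme or full thiadiazolimine inhibition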)
Pyruvate kinase PKM (Homo sapiens), sequence (P14618 whole entry, looked up): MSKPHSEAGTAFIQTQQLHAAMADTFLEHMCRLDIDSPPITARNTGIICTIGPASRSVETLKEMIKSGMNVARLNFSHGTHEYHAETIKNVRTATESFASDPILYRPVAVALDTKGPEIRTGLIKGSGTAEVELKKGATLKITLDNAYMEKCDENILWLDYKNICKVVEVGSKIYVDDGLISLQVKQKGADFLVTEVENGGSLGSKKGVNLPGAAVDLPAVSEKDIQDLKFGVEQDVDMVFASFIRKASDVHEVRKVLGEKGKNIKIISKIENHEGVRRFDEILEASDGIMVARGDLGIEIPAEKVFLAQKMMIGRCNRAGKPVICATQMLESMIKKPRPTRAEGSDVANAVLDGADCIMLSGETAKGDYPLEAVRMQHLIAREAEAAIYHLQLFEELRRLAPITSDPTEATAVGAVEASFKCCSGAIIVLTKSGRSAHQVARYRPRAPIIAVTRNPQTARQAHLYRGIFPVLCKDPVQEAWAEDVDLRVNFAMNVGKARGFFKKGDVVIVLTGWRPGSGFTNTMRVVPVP
Outline: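 Luminescence from a luciferase ATP-detection/stop reagent reported PKM2 activity. Reactions contained 0.1 nM purified human enzyme, 0.5 mM PEP, 0.1 mM ADP and 7 mM MgCl2 at pH 7.2, run 1 h at RT.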

[20] = target: Alpha-galactosidase (Coffea arabica) (UniProt Q42656); assay: Counterscreen for Glucocerebrosidase Inhibitors: qHTS Assay for Coffee Bean alpha-Galactosidase at pH 4.5 (AID 957);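 also: plate controls were enzyme alone for no effect and no enzyme for full effect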
Alpha-galactosidase (Coffea arabica), sequence (Q42656 whole entry, looked up): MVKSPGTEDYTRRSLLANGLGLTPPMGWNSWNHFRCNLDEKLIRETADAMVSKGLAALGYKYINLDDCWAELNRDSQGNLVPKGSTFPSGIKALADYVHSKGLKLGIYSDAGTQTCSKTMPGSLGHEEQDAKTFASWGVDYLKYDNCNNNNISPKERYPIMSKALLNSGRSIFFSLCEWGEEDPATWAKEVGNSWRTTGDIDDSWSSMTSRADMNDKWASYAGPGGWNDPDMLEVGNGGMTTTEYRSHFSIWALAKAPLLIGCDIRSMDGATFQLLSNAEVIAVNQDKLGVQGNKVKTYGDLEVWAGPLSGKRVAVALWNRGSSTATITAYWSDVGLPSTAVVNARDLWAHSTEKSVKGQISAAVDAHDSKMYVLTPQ
Outline: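 Coffee bean alpha-galactosidase 2 nM, substrate 4-MU-alpha-Gal 80 uM, pH 4.5 citrate/Tween-20, 20 min RT. Cpd titration 0.7 nM–77 uM. Stop pH 10, fluorescence 365/440 nm; Hill-equation AC50.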

[21] = target: Alpha-galactosidase A (Homo sapiens) (UniProt P06280); assay: Counterscreen for Glucocerebrosidase Inhibitors: qHTS Assay for Human alpha-Galactosidase at pH 4.5 (AID 992); also: 0% is about no effect
Alpha-galactosidase A (Homo sapiens), sequence (P06280 whole entry, looked up): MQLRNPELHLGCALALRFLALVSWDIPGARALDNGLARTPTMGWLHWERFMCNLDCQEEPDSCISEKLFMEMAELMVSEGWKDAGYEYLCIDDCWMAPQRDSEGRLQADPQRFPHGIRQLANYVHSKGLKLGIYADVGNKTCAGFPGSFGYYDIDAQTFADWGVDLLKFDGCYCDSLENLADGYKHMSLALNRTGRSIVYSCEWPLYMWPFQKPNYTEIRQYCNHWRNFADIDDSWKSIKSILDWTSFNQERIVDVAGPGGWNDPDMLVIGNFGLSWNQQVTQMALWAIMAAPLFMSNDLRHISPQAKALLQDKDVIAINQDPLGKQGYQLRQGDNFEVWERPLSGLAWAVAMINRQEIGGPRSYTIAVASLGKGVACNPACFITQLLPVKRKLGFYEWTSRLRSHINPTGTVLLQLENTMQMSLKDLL
Outline: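 Enzyme at 2 nM final was combined with compound (0.7 nM to 77 uM) and 80 uM 4-methylumbelliferyl alpha-D-galactopyranoside in 50 mM citric acid, 0.005% Tween-20, pH 4.5. After 20 min at room temperature, fluorescence was read (Ex 365/Em 440 nm); AC50 came from Hill fits.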

[22] = target: alpha-glucosidase (Oryza sativa, rice) (UniProt Q653V4); assay: Counterscreen for Glucocerebrosidase Inhibitors: qHTS Assay for Rice alpha-Glucosidase at pH 5.0 (AID 997);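 also: 0% = full activity with enzyme and -100% = basal without enzyme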
Outline: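 Rice alpha-glucosidase (4 nM final) with 400 uM 4-methylumbelliferyl-alpha-D-glucopyranoside in citrate buffer pH 5.0, 20 min at room temperature, stopped at pH 10; fluorescence 365/440 nm, compounds 0.7 nM–77 uM, AC50 from Hill fits.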

[23] = target: Alpha-galactosidase (Coffea arabica) (UniProt Q42656); assay: Counterscreen for Glucocerebrosidase Inhibitors: qHTS Assay for Coffee Bean alpha-Galactosidase at pH 5.9 (AID 998);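 also: plate controls were uninhibited enzyme for no effect and no-enzyme basal signal for full effect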
Outline: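 Green coffee bean enzyme (2 nM) with 4-methylumbelliferyl alpha-D-galactopyranoside (80 uM) in 50 mM citric acid, 0.005% Tween-20, pH 5.9, 20 min at room temperature; compounds 0.7 nM–77 uM. Stopped at pH 10, fluorescence Ex365/Em440; Hill-fit AC50.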

[24] = qHTS Assay for Lipid Storage Modulators (AID 1519; calls by dose curve); conditions: Drosophila S3 cells, BODIPY lipid droplet/cell ratio, laser cytometry, cells loaded with oleic acid
Outline: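 Cells seeded at 5,000 per well were treated with compounds over a concentration series and loaded with oleic acid (400 uM, as added). Lipid droplet fluorescence (488 nm excitation, 500-530 nm channel) was read by laser-scanning cytometry and normalized to 20 uM Triacsin C.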

C[C@]12CCC3C(CC[C@H]4C[C@H](O)CC[C@]34C)[C@@H]1CC[C@@H]2C(=O)CO (stereo partly specified)
inactive: Potency [1] | Potency [2]

CCCCC/C=C\C/C=C\C/C=C\C=C\[C@H](CCCC(=O)O)OO
inactive: activity change, negative = inhibition [1] 7.53% [at 0.59 µM] | activity change, negative = inhibition [2] -17.5% [at 0.478 µM]

COc1cc(OC2CCN(C(C)=O)CC2)ccc1C(=O)N1CCC(N2C(=O)OCc3ccccc32)CC1
inactive: Potency [1] | Potency [2]

CCOC(=O)CN1C(=O)CC(C[C@@H](O)C2C[C@@H](C)C[C@H](C)C2=O)CC1=O (stereo partly specified)
inactive: Potency [1] | Potency [2]

CC(C)C[C@H](NC(=O)[C@H](Cc1ccccc1)NC(=O)CNC(=O)[C@H](CO)NC(=O)[C@@H](N)Cc1ccc(O)cc1)C(=O)N[C@H](C(=O)O)[C@H](C)O
inactive: activity change, negative = inhibition [1] 10.8% [at 6.83 µM] | activity change, negative = inhibition [2] -28.8% [at 3.88 µM]

CCCCCCCCCCCCCCCCOC[C@@H](O)COP(=O)([O-])OCC[N+](C)(C)C
inactive: activity change, negative = inhibition [1] 3.47% [at 6.83 µM] | activity change, negative = inhibition [2] 13.1% [at 3.88 µM]

CC(C)(C)NC[C@H](O)COc1cccc2[nH]c(C#N)cc12
inactive: Potency [1] | Potency [2]

CC(CN)CC(=O)O (stereo unspecified)
inactive: Potency [1] | Potency [2]

CN(C(=O)Cc1ccc(Cl)c(Cl)c1)[C@H](CN1CCCC1)c1ccccc1
inactive: Potency [4] > 46 µM | Potency [5] > 46 µM | outcome [6] | Potency [7] | Potency [9] | Potency [1] | Potency [10] | Potency [2]
active: Potency [3] 31.6 µM | Potency [8] 0.316 µM

CC1OC(=O)[C@@H](C(C)C)NC(=O)C(C(C)C)OC(=O)[C@H](C(C)C)NC(=O)C(C)OC(=O)[C@@H](C(C)C)NC(=O)C(C(C)C)OC(=O)[C@H](C(C)C)NC(=O)C(C)OC(=O)[C@@H](C(C)C)NC(=O)C(C(C)C)OC(=O)[C@H](C(C)C)NC1=O (stereo partly specified)
inactive: Potency [1] | Potency [2]

COC(C/C=C/C=C/CC/C=C\CC(C)/C=C\C(=C/C(=O)O)CC(=O)O)/C(C)=C\C=C(/C)C(=O)O (stereo unspecified)
inactive: activity change, negative = inhibition [1] 8.89% [at 6.83 µM] | activity change, negative = inhibition [2] -26.8% [at 3.88 µM]

C/C=C1/C[N@@+]2(C)CC[C@]34C(=C(C=O)[C@H]1C[C@H]32)Nc1ccccc14
inactive: Potency [1] | Potency [2]

CSCC[C@H](NC(=O)[C@H](Cc1ccccc1)NC(=O)CNC(=O)CNC(=O)[C@@H](N)Cc1ccc(O)cc1)C(=O)O
inactive: activity change, negative = inhibition [1] -0.9% [at 6.83 µM] | activity change, negative = inhibition [2] -26.7% [at 3.88 µM]

NCC(CC(=O)O)c1ccc(Cl)s1 (stereo unspecified)
inactive: Potency [1] | Potency [2]

CC1CC2CCC(O2)C(C)C(=O)OC(C)CC2CCC(O2)C(C)C(=O)OC(C)CC2CCC(O2)C(C)C(=O)OC(C)CC2CCC(O2)C(C)C(=O)O1 (stereo unspecified)
inactive: Potency [1] | Potency [2]

CCN1C[C@]2(COC)CC[C@H](OC)[C@@]34C5C[C@@H]6[C@@H](OC)C[C@@]7(OCO[C@@]7([C@@H](O)C23)[C@@H]14)C5[C@H]6OC (stereo partly specified)
inactive: Potency [1] | Potency [2]

C[C@H](N)Cc1c[nH]c2ccc(O)cc12
20.6%: max response ([24]; measured here: cell count channel max response)
23.2%: max response ([24]; measured here: lipid channel max response)
inactive: outcome [11] | Potency [3] | activity change, negative = inhibition [12] 3.63% | outcome [13] | Potency [4] > 46 µM | outcome [6] | activation [14] -4.29% | outcome [15] | Potency [16] | Potency [17] | outcome [18] | outcome [19] | outcome [20] | outcome [21] | outcome [22] | outcome [23] | activity change, negative = inhibition ([24]; at 57.5 µM (top of the series)) 0.648% | Potency [9] | Potency [1] | Potency [2]

c1ccc(C2CNCc3ccccc32)cc1 (stereo unspecified)
inactive: Potency [1] | Potency [2]

NCCCC[C@H](NC(=O)[C@H](Cc1ccccc1)NC(=O)[C@H](CCCN=C(N)N)NC(=O)[C@@H](N)Cc1ccc(O)cc1)C(N)=O
inactive: activity change, negative = inhibition [1] 9.11% [at 6.83 µM] | activity change, negative = inhibition [2] -26.5% [at 3.88 µM]
